Source: PubChem BioAssay (NCATS)
Results filed as inconclusive are left out. Active and inactive are the calls of the source. Unless noted, calls come from the whole dose curve; as a rule, active = well fitted curve in the direction sought with a large enough effect; inconclusive = small, poorly fitted or top-dose-only effect, or another doubt; inactive = no such curve, though single readings can be large; an effect the other way counts as inactive or inconclusive.

Experiments:
[1] = Validation of Assay for Modulators of Lamin A Splicing (AID 1459; active = well fitted curve in the direction sought with a large enough effect in the signal ratio; the % refers to the signal ratio;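 note: cells exposed to compound for two days before reading; 0% is about no effect; ratio rise marks activators and ratio drop marks inhibitors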)
Method in brief: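 S3 HeLa cells stably expressing a lamin A-EGFP splicing minigene and DsRed2 were seeded at 600 cells/well in Opti-MEM with 2% FBS, pin-dosed, and incubated 48 hrs at 37 °C, 5% CO2. Laser-scanning cytometry (488 nm) gave GFP/RFP total intensity ratio.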

[2] = molecular target: DNA repair nuclease/redox regulator APEX1 (Homo sapiens) (UniProt P27695); experiment: qHTS Validation Assay for Inhibitors of the Human Apurinic/apyrimidinic Endonuclease 1 (APE1) (AID 1705;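 note: TAMRA fluorescence gain over two minutes as APE1 cuts a quenched THF abasic duplex; % is set by controls: 0 for no effect and ±100 for the full control effect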)
Method in brief: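 Human APE1 was preincubated with compound for 15 min at room temperature, then 50 nM (final) THF-abasic double-stranded DNA substrate bearing 5'-TAMRA and 3'-BHQ-2 was added. Incision-driven fluorescence rise (ex 525/em 598 nm) was read kinetically.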

[3] = molecular target: Endonuclease 4 (Escherichia coli (strain K12)) (UniProt P0A6C1); experiment: Counterscreen for APE1 Inhibitors: qHTS Validation Assay for Inhibitors of Endonuclease IV (AID 1708); note: % is set by controls: 0 for no effect and ±100 for the full control effect
Method in brief: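 Measured as reaction progress, the fluorescence gain between first and third kinetic reads after adding 50 nM TAMRA/BHQ-2 THF duplex to 2 nM enzyme preincubated 15 min with compound; 2 mM MgCl2, pH 7.5.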

[4] = molecular target: ATP-dependent DNA helicase Q1 (Homo sapiens) (UniProt P46063); experiment: qHTS Validation Assay for Inhibitors of RecQ-Like Dna Helicase 1 (RECQ1) (AID 2353);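 note: plate controls were DMSO vehicle for no effect and enzyme-free control for full effect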
Method in brief: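 RECQ1T1 50 nM; forked duplex (20 bp + 30-nt ss tails) 200 nM, ATP 2 mM final; pH 8.0, 2 mM MgCl2, 2.5 ug/ml poly(dI-dC); 15 min compound preincubation; discontinuous kinetic read over 2 h at RT.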

[5] = Cytometric Cell-Based qHTS for Inhibitors of the mTORC1 Signaling Pathway in MEF (Tsc2-/-, p53-/-) Cells (AID 2660);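 note: Tsc2 and p53 null MEFs carrying empty vector with compound for 24 h; percent of cells above a phospho-rpS6 to PI ratio cutoff in each well; plate controls were DMSO for no effect and rapamycin for full effect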
Method in brief: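 Immunofluorescence qHTS of rpS6 Ser235/236 phosphorylation: MEFs (Tsc2-/-, p53-/-) treated 24 h, 37 C, in DMEM + 10% FBS. Alexa-488 signal normalized to PI count, referenced to rapamycin (7.5 nM) and DMSO; PI cell number recorded for viability.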

[6] = High Content Imaging Cell-Based qHTS for Inhibitors of the mTORC1 Signaling Pathway in MEF (Tsc2-/-, p53-/-) Cells (AID 2666); conditions: at 38.3 µM (top of the series);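 note: percent of cells scored positive for phospho-rpS6 Ser235/236 immunostaining by imaging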
Method in brief: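 Inhibition of rpS6 phosphorylation is measured by immunofluorescence imaging in empty-vector Tsc2-/-, p53-/- mouse embryonic fibroblasts after 24 hrs compound exposure at 37 degree Celsius. Results are reported as % positive cells per well.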

[7] = High Content Imaging Cell-Based qHTS for Inhibitors of the mTORC1 Signaling Pathway in MEF Cells (AID 2667);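 note: Tsc2-/- p53-/- MEFs stably re-expressing wild-type Tsc2 exposed 24 h; plate controls were DMSO wells for no effect and rapamycin control wells for full effect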
Method in brief: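 Fixed-cell imaging of phospho-S6 (Ser235/236, Alexa-488) after 24 hrs of compound treatment at 37 degree Celsius. Signal was normalized to Hoechst, and thresholds from the highest and lowest wells split cells into % active versus % non-active.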

[8] = Validation screen for small molecules that induce DNA re-replication in MCF 10A normal breast cells (AID 463097); note: 0% is about no effect; nearly all actives have a fitted effect of over 60% in size
Method in brief: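 Readout: Hoechst nuclear fluorescence intensity, 405 ex / 500-530 em, by scanning plate imager; re-replication scored as increase in nuclei with elevated DNA content. Cells exposed to compound 48 hr, 37 C, 5% CO2 beforehand.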

[9] = molecular target: Tumor susceptibility gene 101 protein (Homo sapiens) (UniProt Q99816); experiment: qHTS Validation Assay for Iinhibitors of HIV-1 Budding by Blocking the Interaction of PTAP/TSG101 (AID 485342; calls by dose curve; note: 0% is about no effect)
Method in brief: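 Tsg101 binding domain (10 uM final) in pH 7.5 HEPES/NaCl/Tween 20/EDTA/TCEP buffer was mixed with pin-transferred compounds, then FITC-labeled PTAP peptide (50 nM final) was added; after 20 min at r.t., fluorescence polarization was read.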

[10] = molecular target: Thioredoxin reductase 1, cytoplasmic (Rattus norvegicus) (UniProt O89049); experiment: qHTS Assay for Substrates of Mammalian Selenoprotein Thioredoxin Reductase 1 (TrxR1) (AID 488772);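 note: 0% is about no effect; a drop in NADPH fluorescence below the no-compound background marks a TrxR1 substrate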
Method in brief: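 In this dual-purpose format, potential substrates are identified from the first fluorescence read after selenite addition, not from the 8-minute delta. Rat enzyme is preincubated with NADPH and then with compound at ~22 deg C.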

[11] = molecular target: Flap endonuclease 1 (Homo sapiens) (UniProt P39748); experiment: qHTS Validation Assay for the Inhibitors of Human Flap endonuclease 1 (FEN1) (AID 488816); note: % is set by controls: 0 for no effect and ±100 for the full control effect
Method in brief: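 Steps: add FEN1 (10 nM reagent) or buffer only; pin compounds; hold 15 min at room temperature; start with substrate, 50 nM final; read at 0 and 15 min; correct, normalize and fit a four-parameter Hill curve.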

[12] = molecular target: M-phase phosphoprotein 8 (Homo sapiens) (UniProt Q99549); experiment: qHTS Validation Assay for Inhibitors for MPP8 Chromodomain Interactions with Methylated Histone Tails (AID 488949);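 note: AlphaScreen signal from MPP8 chromodomain bound to biotinylated H3K9me3 peptide; top concentration of the series differs between compounds; % is set by controls: 0 for no effect and ±100 for the full control effect; nearly all actives have a fitted effect of over 55% in size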
Method in brief: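 MPP8 (50 nM) was preincubated with biotinylated H3(1-18)K9me3 peptide (50 nM) in PBS pH 7.4, 0.01% Tween-20 for 30 min at room temperature, then with compounds for 30 min; binding was detected by AlphaScreen.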

[13] = molecular target: Chromobox protein homolog 1 (Homo sapiens) (UniProt P83916); experiment: qHTS Validation Assay for Inhibitors of HP1-beta Chromodomain Interactions with Methylated Histone Tails (AID 488953);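 note: loss of AlphaScreen luminescence from HP1-beta binding biotinylated H3K9me3 peptide; % is set by controls: 0 for no effect and ±100 for the full control effect; nearly all actives have a fitted effect of over 50% in size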
Method in brief: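 Compounds pinned into a preassembled complex of HP1-beta and trimethyl-K9 histone H3(1-18) biotin peptide (50 nM each; PBS pH 7.4, 0.01% Tween-20). After 30 min, bead-based AlphaScreen detection followed.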

[14] = molecular target: Methanococcus maripaludis chaperonin (MmCpn) (UniProt Q6LX38); experiment: High-Throughput Screening for Modulators of Cytosolic Chaperonin Activity: MmCpn Primary Screen (AID 488978);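 note: 50 nM MmCpn enzyme hydrolysing 30 µM ATP at 37 °C; 0% is about no effect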
Method in brief: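 MmCpn (50 nM final) was preincubated with compound 5 min at RT, then 30 uM ATP (final) was added and the reaction ran 10 min at 37C. ADP produced was detected by Transcreener HTRF (ex 320 nm; em 590/665 nm).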

[15] = molecular target: Transient receptor potential cation channel subfamily V member 1 (Homo sapiens) (UniProt Q8NER1); experiment: HTS Assay for Compounds that Act as Enhancers of the Vanilloid Receptor 1 (AID 488979); note: 0% is about no effect
Method in brief: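 TRPV1-expressing cells loaded with Fluo-8 calcium dye; compounds added and calcium influx read kinetically for 3 min (agonist phase), then capsaicin at EC20 added and read 2 min more for enhancement. Fluorescence ex 480/em 520 nm.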

[16] = molecular target: Thyrotropin receptor (Homo sapiens) (UniProt P16473); experiment: qHTS Assay for Antagonists of the Thyroid Stimulating Hormone Receptor (AID 488980); note: 0% is about no effect
Method in brief: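 HEK293 cells transfected with human TSHR, suspended in HEPES-buffered HBSS with 70 uM RO 20-1724, were treated with compounds plus TSH at EC80 (4 nM final). cAMP was measured by competitive HTRF (cryptate anti-cAMP antibody, cAMP-d2 acceptor).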

[17] = Validation screen for small molecules that induce genotoxicity in human embryonic kidney (HEK293T) cells expressing luciferase-tagged ELG1 (AID 493106); note: 0% is about no effect
Method in brief: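 In this validation screen, increased ELG1-luciferase signal flags compounds causing genetic stress. HEK293T reporter cells are treated 16 hr (37 °C, 5% CO2), developed with ONE-Glo for 30 min at room temperature, and imaged on a CCD-based reader.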

[18] = molecular target: ATPase family AAA domain-containing protein 5 (Homo sapiens) (UniProt Q96QE3); experiment: Validation screen for small molecules that inhibit ELG1-dependent DNA repair in human embryonic kidney (HEK293T) cells expressing luciferase-tagged ELG1 (AID 493107);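 note: cells co-treated with the DNA-damaging agent 5-fluorouridine alongside compound; % is set by controls: 0 for no effect and ±100 for the full control effect; inhibitors lower the ELG1-luciferase luminescence signal; nearly all actives have a fitted effect of over 70% in size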
Method in brief: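 Compounds reducing 5-fluorouridine-driven ELG1-luciferase signal in HEK293T cells were scored; exposure lasted 16 hr at 37 °C with luminescence detected via ONE-Glo.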

[19] = molecular target: Thyrotropin-releasing hormone receptor (Homo sapiens) (UniProt P34981); experiment: qHTS for Small Molecule Agonists and Allosteric Enhancers of Human TRH Receptor: Validation Screen for Agonists (AID 493127;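 active = calcium activation more than 3 SD above the typical response in the agonist read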;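 note: intracellular calcium rise by fluo-8 fluorescence before TRH EC20 addition; 0% is about no effect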); conditions: TRH receptor agonist cell assay; at 2 µM; stronger effect = higher value
Method in brief: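 Kinetic fluorescence assay of agonist-induced calcium release: overnight-plated TRHR cells, room-temperature fluo-8 loading, baseline then compound addition with per-second reads.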

[20] = Nrf2 qHTS screen for inhibitors: Validation (AID 493153; active = well fitted inhibition curve with a large enough effect in the main read-out, with a control signal flat, not every such curve was filed as active); conditions: viability change: measured here: cytotoxicity max response
Method in brief: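 In this counterscreened reporter format, each well gives two signals: CellTiter-Fluor fluorescence for cytotoxicity and ARE-luciferase luminescence for Nrf2 function. A549 ARE_Fluc cells in 5% FBS OPTI-MEM were exposed to compound titrations for 18-24 h.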

[21] = molecular target: Galactokinase (Homo sapiens) (UniProt P51570); experiment: qHTS Validation Assay for Inhibitors of Human Galactokinase (GALK) (AID 493189); note: 0% is about no effect
Method in brief: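 GALK (5 nM) with 35 uM ATP and 100 uM galactose in HEPES pH8.0, MgCl2, NaCl, DTT, BSA; 1 h at room temperature. Residual ATP read by Kinase-Glo Plus luminescence after 10 min.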

[22] = Validation screen for small molecules that induce DNA re-replication in SW480 colon adenocarcinoma cells (AID 504364); note: 0% is about no effect
Method in brief: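 Hoechst-stained SW480 nuclei, imaged at 405 nm excitation after 48 hr compound exposure, were counted for elevated DNA content as the re-replication signal.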

[23] = molecular target: Peptidyl-prolyl cis-trans isomerase NIMA-interacting 1 (Homo sapiens) (UniProt Q13526); experiment: qHTS Validation Assay to Find Inhibitors of Pin1 (AID 504536; active = well fitted inhibition curve with a large enough effect in the polarisation, with a control signal flat, not every such curve was filed as active; the % refers to the polarisation;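 note: 0% = full Pin1 enzyme wells and -100% = no-enzyme wells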)
Method in brief: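 Fluorescence polarization competition: compounds (titration) displace HiFluor-488-labeled Pin1-1b peptide from Pin1 (0.3 uM final) in pH 7.5 HEPES buffer with DTT, 10 min at room temperature; %Activity normalized to no-enzyme wells, curves fitted.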

[24] = molecular target: Phosphoglycerate kinase, glycosomal (Trypanosoma brucei brucei) (UniProt P07378); experiment: qHTS Validation Assay to Find Inhibitors of Phosphoglycerate Kinase (AID 504547);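 note: control wells lack PGK and mark full inhibition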
Method in brief: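 In TEA buffer (100mM, pH 7.6) containing 5mM MgCl2 and 0.01% Tween-20, the GAPDH-coupled PGK reaction proceeded for 60 minutes at room temperature before a single luminescence reading using Kinase-Glo Plus.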

[25] = molecular target: phosphoglycerate mutase (Leishmania major) (UniProt Q4Q090); experiment: qHTS Validation Assay to Find Inhibitors of Phosphoglycerate Mutase (AID 504548);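 note: end-point luminescence from Kinase-GloPlus after the PGAM reaction; % is set by controls: 0 for no effect and ±100 for the full control effect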
Method in brief: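 L. major PGAM (1.25nM final) was added to substrate buffer and pinned compound, incubated 45 minutes at room temperature, then Kinase-GloPlus added; luminescence read after 10 minutes. Buffer: 100 mM TEA pH 7.6, 5 mM MgCl2, 0.01% Tween-20.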

[26] = molecular target: Voltage-gated inwardly rectifying potassium channel KCNH2 (Homo sapiens) (UniProt Q12809); experiment: qHTS Assay for Small Molecule Inhibitors of the Human hERG Channel Activity (AID 588834);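 note: potency is the fitted concentration of half-maximal effect; lower thallium flux fluorescence means stronger hERG block; nearly all actives have a fitted effect of over 50% in size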
Method in brief: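 In hERG-transduced U2OS cells, dye-loaded for 1 hr at room temperature in dark, test compounds incubated 10 min at 37 °C before thallium stimulation. AC50 values derived by Hill modelling of concentration-response.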

[27] = molecular target: Glutaminase kidney isoform, mitochondrial (Homo sapiens) (UniProt O94925); experiment: qHTS for Inhibitors of Glutaminase (GLS): LOPAC Validation (AID 624146); note: potency is the fitted concentration of half-maximal effect; nearly all actives have a fitted effect of over 60% in size
Method in brief: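 Glutamate formation by hKGA was monitored fluorometrically using coupled glutamate oxidase, HRP and Amplex Red. Substrate was added as 1 mM L-glutamine solution; incubation was 30 min at RT after an initial read.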

Transient receptor potential cation channel subfamily V member 1 (Homo sapiens), sequence (Q8NER1 whole entry, looked up): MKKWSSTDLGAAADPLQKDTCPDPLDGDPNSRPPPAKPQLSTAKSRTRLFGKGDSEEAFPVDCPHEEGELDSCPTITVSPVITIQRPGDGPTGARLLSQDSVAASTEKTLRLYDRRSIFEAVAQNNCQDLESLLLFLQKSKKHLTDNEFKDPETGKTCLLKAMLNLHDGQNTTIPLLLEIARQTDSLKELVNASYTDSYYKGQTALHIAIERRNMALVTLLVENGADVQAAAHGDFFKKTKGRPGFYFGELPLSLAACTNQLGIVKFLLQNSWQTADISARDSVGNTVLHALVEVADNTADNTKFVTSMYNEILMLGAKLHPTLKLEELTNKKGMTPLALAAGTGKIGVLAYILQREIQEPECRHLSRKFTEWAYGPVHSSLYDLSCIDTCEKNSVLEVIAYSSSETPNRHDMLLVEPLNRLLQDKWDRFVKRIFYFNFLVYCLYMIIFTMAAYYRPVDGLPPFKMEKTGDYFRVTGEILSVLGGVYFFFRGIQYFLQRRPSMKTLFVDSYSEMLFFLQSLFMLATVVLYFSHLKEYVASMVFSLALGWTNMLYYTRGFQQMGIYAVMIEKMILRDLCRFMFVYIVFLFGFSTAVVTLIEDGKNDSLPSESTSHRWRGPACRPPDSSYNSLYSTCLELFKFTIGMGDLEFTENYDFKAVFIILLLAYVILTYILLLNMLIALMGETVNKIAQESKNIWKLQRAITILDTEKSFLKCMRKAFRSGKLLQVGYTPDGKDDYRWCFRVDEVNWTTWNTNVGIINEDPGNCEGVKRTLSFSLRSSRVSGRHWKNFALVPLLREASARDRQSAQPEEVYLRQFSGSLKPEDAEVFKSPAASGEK
Methanococcus maripaludis chaperonin (MmCpn), sequence (Q6LX38 1-543): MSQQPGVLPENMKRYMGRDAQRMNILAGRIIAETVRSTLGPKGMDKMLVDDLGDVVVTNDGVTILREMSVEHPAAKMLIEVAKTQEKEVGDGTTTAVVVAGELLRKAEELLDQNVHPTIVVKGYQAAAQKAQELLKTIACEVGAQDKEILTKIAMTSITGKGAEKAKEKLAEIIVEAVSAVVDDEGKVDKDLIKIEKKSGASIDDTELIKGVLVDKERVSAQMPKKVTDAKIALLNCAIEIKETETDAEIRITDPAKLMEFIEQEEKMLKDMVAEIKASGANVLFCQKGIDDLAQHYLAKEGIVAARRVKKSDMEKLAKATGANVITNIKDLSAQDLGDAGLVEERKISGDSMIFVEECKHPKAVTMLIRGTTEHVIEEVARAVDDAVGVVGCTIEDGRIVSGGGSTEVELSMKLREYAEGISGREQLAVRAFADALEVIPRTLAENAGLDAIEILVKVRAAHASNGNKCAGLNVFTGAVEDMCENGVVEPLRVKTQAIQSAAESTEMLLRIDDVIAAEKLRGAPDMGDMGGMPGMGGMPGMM
Thioredoxin reductase 1, cytoplasmic (Rattus norvegicus), sequence (O89049 whole entry, looked up): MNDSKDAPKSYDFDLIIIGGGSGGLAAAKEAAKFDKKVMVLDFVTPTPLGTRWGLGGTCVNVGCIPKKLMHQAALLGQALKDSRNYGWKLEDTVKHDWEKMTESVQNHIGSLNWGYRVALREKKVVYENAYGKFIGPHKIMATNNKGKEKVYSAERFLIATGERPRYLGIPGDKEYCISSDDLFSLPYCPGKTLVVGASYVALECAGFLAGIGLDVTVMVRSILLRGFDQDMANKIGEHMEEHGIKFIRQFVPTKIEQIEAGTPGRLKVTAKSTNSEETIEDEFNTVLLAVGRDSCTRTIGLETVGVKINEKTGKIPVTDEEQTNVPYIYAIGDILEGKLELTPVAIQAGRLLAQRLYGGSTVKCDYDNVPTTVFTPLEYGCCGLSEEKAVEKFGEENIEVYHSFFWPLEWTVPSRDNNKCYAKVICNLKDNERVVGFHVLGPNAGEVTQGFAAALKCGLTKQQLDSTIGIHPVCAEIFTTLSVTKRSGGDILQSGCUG
Flap endonuclease 1 (Homo sapiens), sequence (P39748 whole entry, looked up): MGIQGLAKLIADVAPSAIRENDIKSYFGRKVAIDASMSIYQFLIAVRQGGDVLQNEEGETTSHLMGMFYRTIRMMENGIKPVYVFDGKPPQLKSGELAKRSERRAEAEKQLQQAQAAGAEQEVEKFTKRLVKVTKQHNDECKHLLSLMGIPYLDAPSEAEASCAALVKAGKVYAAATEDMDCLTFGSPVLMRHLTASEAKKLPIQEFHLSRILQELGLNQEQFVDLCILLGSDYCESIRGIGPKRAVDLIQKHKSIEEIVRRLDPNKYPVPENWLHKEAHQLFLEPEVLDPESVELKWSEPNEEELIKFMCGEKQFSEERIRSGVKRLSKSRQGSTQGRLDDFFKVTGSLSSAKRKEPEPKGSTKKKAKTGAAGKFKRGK
Galactokinase (Homo sapiens), sequence (P51570 whole entry, looked up): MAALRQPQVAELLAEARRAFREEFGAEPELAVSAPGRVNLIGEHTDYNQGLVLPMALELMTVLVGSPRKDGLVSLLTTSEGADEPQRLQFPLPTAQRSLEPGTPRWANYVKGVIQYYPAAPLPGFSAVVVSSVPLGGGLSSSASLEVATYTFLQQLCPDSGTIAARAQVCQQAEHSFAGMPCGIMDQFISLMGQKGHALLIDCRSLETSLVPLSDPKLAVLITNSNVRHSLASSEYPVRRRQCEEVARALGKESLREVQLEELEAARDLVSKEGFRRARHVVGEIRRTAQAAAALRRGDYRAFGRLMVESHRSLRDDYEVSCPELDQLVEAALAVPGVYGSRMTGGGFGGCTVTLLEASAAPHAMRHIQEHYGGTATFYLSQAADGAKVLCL
ATPase family AAA domain-containing protein 5 (Homo sapiens), sequence (Q96QE3 whole entry, looked up, the tested form may be a part): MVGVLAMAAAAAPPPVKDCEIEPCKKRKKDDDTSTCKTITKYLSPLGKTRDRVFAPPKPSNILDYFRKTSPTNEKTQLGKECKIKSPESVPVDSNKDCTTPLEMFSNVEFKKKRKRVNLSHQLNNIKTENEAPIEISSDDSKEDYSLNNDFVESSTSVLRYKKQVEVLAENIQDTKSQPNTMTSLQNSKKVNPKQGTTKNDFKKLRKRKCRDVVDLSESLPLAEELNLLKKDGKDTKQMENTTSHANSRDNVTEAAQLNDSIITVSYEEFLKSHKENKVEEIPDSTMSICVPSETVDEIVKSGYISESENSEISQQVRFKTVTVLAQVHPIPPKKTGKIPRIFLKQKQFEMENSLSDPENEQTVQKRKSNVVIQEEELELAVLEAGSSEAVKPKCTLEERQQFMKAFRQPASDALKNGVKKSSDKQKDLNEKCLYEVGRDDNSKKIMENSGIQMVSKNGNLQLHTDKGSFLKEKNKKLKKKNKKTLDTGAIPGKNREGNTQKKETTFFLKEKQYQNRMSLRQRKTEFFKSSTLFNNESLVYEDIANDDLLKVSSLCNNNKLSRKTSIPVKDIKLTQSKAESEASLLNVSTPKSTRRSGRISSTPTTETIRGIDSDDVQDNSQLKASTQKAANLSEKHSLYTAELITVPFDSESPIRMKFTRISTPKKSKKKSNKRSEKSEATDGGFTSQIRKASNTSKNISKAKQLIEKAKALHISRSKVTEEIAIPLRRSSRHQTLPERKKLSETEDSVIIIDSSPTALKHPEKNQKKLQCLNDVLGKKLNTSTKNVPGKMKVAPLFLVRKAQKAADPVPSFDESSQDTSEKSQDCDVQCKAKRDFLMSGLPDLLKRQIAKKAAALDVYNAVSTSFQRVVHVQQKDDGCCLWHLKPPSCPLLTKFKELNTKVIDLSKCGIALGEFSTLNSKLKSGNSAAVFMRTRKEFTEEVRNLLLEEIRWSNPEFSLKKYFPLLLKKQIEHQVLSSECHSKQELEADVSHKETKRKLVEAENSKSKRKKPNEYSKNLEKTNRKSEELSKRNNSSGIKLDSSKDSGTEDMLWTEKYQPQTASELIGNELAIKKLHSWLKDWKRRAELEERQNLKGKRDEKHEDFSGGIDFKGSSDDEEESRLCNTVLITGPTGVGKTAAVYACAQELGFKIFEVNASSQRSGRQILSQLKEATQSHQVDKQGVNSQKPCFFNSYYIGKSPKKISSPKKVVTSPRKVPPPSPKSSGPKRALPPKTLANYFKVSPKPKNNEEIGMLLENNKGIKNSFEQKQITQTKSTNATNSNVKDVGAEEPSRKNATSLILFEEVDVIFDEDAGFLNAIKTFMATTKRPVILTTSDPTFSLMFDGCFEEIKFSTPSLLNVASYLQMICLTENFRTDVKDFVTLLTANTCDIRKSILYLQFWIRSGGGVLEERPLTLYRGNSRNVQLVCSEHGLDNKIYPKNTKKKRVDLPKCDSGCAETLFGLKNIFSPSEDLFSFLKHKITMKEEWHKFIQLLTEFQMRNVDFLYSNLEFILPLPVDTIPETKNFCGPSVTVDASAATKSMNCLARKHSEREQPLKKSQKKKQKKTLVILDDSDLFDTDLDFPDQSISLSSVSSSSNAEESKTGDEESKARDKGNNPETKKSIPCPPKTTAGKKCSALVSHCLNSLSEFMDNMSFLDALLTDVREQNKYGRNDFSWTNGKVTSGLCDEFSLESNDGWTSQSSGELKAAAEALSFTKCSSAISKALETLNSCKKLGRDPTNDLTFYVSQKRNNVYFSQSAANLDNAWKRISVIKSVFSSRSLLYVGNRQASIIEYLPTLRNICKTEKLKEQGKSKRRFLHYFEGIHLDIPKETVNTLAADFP
Peptidyl-prolyl cis-trans isomerase NIMA-interacting 1 (Homo sapiens), sequence (Q13526 whole entry, looked up): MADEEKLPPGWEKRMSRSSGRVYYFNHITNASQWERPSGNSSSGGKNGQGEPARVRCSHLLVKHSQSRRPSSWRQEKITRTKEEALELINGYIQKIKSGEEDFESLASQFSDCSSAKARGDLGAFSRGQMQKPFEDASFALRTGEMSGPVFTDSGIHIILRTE
Tumor susceptibility gene 101 protein (Homo sapiens), sequence (Q99816 whole entry, looked up, the tested form may be a part): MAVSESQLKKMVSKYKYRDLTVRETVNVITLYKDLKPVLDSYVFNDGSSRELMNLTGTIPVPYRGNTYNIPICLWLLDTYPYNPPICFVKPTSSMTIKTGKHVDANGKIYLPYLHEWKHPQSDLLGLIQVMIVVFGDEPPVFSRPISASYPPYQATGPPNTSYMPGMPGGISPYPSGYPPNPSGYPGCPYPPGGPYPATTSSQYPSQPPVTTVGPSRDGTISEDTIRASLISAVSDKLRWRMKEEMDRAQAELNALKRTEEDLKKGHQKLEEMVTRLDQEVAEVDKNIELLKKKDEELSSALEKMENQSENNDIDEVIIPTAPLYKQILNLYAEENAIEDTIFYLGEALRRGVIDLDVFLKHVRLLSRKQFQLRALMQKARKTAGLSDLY

Oc1cc2c(c(Cl)c1O)CCNCC2c1ccccc1 (stereo not drawn)
inactive: outcome [1] | Potency [2] | Potency [3] | Potency [4] | outcome [5] | outcome [6] | Potency [7] | Potency [8] | outcome [9] | outcome [10] | Potency [11] | Potency [12] | Potency [13] | outcome [14] | outcome [15] | outcome [16] | Potency [17] | Potency [18] | activation [19] 2.25% | outcome [20] | outcome [21] | outcome [22] | Potency [23] | Potency [24] | outcome [25]
active: Potency [26] 2820 nM | Potency [27] 1120 nM
-3.92%: viability change [20]
